Inconclusive results are not listed. Activity calls are given as the source filed them. How the source made its calls, unless noted: active means hit-call score of the fitted dose curve at least 0.9, where 1 is the maximum; inconclusive means response in the unintended direction; inactive means score below 0.9.
What was measured:
[1] = ATG_TCF_b_cat_CIS: Attagene CIS-FACTORIAL HepG2 Assay for human T-Cell-Factor with beta-catenin (TCF/b-cat) (AID 2282965; active means hit-call score of the fitted dose curve at least 0.9, where 1 is the maximum; inactive means score below 0.9); settings: HepG2 TCF/beta-catenin cis-reporter transcription, actives raise or lower the signal
In short: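 Measured: reporter mRNA in HepG2 transiently transfected with cis-promoter reporter units, 24 h after chemical addition. Fitting was bidirectional, DMSO as negative control.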

[2] = ATG_TAL_CIS: Attagene CIS-FACTORIAL HepG2 Assay for human TAL Basal Promoter (AID 2282966; active means hit-call score of the fitted dose curve at least 0.9, where 1 is the maximum; inactive means score below 0.9;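 further: background control endpoint measuring basal TAL promoter reporter mRNA not a specific factor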); settings: HepG2 Attagene cis-factorial TAL promoter reporter; actives raise or lower the signal
In short: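 Endogenous transcription-factor activity is sensed in HepG2 cells through transfected cis-promoter reporter constructs. After 24 h dosing, reporter transcripts are quantified by RT-PCR and capillary electrophoresis. Gain or loss of signal is fitted relative to DMSO.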

[3] = ATG_TGFb_CIS: Attagene CIS-FACTORIAL HepG2 Assay for human Transforming Growth Factor (TGF) (AID 2282967; active means hit-call score of the fitted dose curve at least 0.9, where 1 is the maximum; inactive means score below 0.9); settings: HepG2 Attagene CIS TGFb reporter, mRNA transcription; actives raise or lower the signal
In short: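 Endogenous TGFB1-linked transcription factor activity read as reporter mRNA via RT-PCR and capillary electrophoresis, 24 h after dosing transiently transfected HepG2 cells. Gain or loss of signal fitted relative to DMSO.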

[4] = ATG_VDRE_CIS: Attagene CIS-FACTORIAL HepG2 Assay for human Vitamin D Receptor Element (VDRE) (AID 2282968; active means hit-call score of the fitted dose curve at least 0.9, where 1 is the maximum; inactive means score below 0.9); settings: HepG2 VDRE cis-reporter transcription, actives raise or lower the signal
In short: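 Measures endogenous factor activity through cis-element-driven reporter transcripts in transiently transfected HepG2. Cells are treated 24 h; reporter mRNA is quantified by RT-PCR and capillary electrophoresis; fitting is bidirectional.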

[5] = target: Nuclear receptor subfamily 1 group I member 3 (Homo sapiens) (UniProt Q14994); assay: ATG_CAR_TRANS: Attagene TRANS-FACTORIAL HepG2 Assay for human Constitutive Androstane Receptor (CAR) (AID 2282969); settings: HepG2 Attagene TRANS-FACTORIAL CAR reporter;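 further: activators raise reporter mRNA above DMSO so AC50 marks induction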
In short: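 Signal is reporter mRNA induction relative to DMSO, measured 24 h after dosing by RT-PCR with fluorescent primer extension and capillary electrophoresis. Human HepG2 liver cells carried transiently transfected chimeric NR-Gal4/GAL4-UAS reporter constructs.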

[6] = target: X-box-binding protein 1 (Homo sapiens) (UniProt P17861); assay: ATG_Xbp1_CIS: Attagene CIS-FACTORIAL HepG2 Assay for human X-box Binding Protein 1 (XBP1) (AID 2282972; active means hit-call score of the fitted dose curve at least 0.9, where 1 is the maximum; inactive means score below 0.9); settings: HepG2 XBP1 cis-element reporter, Attagene multiplex; actives raise or lower the signal
In short: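 Changes in reporter transcript abundance, read by RT-PCR and capillary electrophoresis, reflect endogenous transcription factor activity. Transfected HepG2 cells received compound for 24 hours; DMSO defined baseline for bidirectional analysis.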

[7] = target: Hepatocyte nuclear factor 4-alpha (Homo sapiens) (UniProt P41235); assay: ATG_HNF4a_TRANS: Attagene TRANS-FACTORIAL HepG2 Assay for human Hepatocyte Nuclear Factor 4 alpha (HNF4a) (AID 2282982); settings: HepG2 HNF4a transactivation reporter, mRNA readout
In short: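 Multiplexed reporter assay: transfected HepG2, 24 h exposure, total RNA → oligo(dT) RT → PCR → 6-FAM extension → HpaI digest → CE fluorescence. DMSO = negative control.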

[8] = ATG_M_06_TRANS: Attagene TRANS-FACTORIAL HepG2 Assay for M06 Transcription Factor (Internal Marker) (AID 2282983); settings: HepG2 Attagene TRANS M06 internal marker reporter;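 further: reporter transcript level by RT-PCR then capillary electrophoresis fluorescence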
In short: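 Human liver HepG2 cells bearing transiently transfected chimeric NR-GAL4 reporter units were treated with chemicals for 24 h. Total RNA was reverse-transcribed, reporter sequences amplified and labelled, then quantified by capillary electrophoresis. Activity was fitted upward relative to DMSO.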

[9] = target: Nuclear receptor subfamily 4 group A member 2 (Homo sapiens) (UniProt P43354); assay: ATG_NURR1_TRANS: Attagene TRANS-FACTORIAL HepG2 Assay for human Nuclear Receptor Related Protein 1 (NURR1) (AID 2282985); settings: HepG2 Attagene TRANS reporter, mRNA readout
In short: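 Measures transcriptional activation by an exogenous NR-Gal4 chimera in transfected HepG2 liver cells. After 24 h, reporter RNA is reverse-transcribed, amplified and resolved by capillary electrophoresis; DMSO defines baseline.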

[10] = target: Transcriptional activator Myb (Homo sapiens) (UniProt P10242); assay: ATG_Myb_CIS: Attagene CIS-FACTORIAL HepG2 Assay for human Myeloblastosis (Myb) Proto-Oncogene Transcription Factor (AID 2282986; active means hit-call score of the fitted dose curve at least 0.9, where 1 is the maximum; inactive means score below 0.9); settings: HepG2 Attagene CIS-FACTORIAL Myb reporter transcription; actives raise or lower the signal
In short: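 Endogenous transcription factor activity at a Myb-responsive cis element is reported in human liver HepG2 cells after 24 h chemical treatment. Reporter mRNA is detected by RT-PCR and capillary electrophoresis fluorescence, with DMSO as baseline.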

[11] = ATG_M_19_TRANS: Attagene TRANS-FACTORIAL HepG2 Assay for M19 Transcription Factor (Internal Marker) (AID 2282974); settings: HepG2 Attagene TRANS-FACTORIAL M19 internal marker reporter
In short: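 After transfection of HepG2 with GAL4-UAS-driven reporter constructs, cells are dosed for 24 h. Total RNA is reverse-transcribed, reporter sequences PCR-amplified and labelled, then HpaI-digested and sized by capillary electrophoresis.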

[12] = target: Oxysterols receptor LXR-alpha (Homo sapiens) (UniProt Q13133); assay: ATG_LXRa_TRANS: Attagene TRANS-FACTORIAL HepG2 Assay for human Liver X Receptor alpha (LXRa) (AID 2282980); settings: HepG2 Attagene TRANS reporter, LXRa transactivation
In short: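 Transient HepG2 transfectants, 24 h dosing, RT-PCR/CE mRNA reporter quantitation; gain-of-signal vs DMSO.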

[13] = ATG_M_32_TRANS: Attagene TRANS-FACTORIAL HepG2 Assay for M32 Transcription Factor (Internal Marker) (AID 2282984); settings: HepG2 Attagene TRANS M32 internal marker reporter;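 further: transcript level of a background control reporter unit measured by RT-PCR and capillary electrophoresis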
In short: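 Cell-based TRANS-format assay in HepG2: exogenous chimeric GAL4 reporter units transiently expressed, compounds applied 24 h. Reporter mRNA detected by RT-PCR plus capillary electrophoresis; this readout is an internal background marker.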

[14] = ATG_GAL4_TRANS: Attagene TRANS-FACTORIAL HepG2 Assay for GAL4 (Internal Marker) (AID 2282976); settings: HepG2 Attagene TRANS GAL4 internal marker reporter
In short: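 Fluorescence from capillary electrophoresis of labelled RT-PCR products quantifies reporter mRNA induction after 24 h dosing of HepG2 cells carrying transfected GAL4-UAS reporter transcription units. Vehicle DMSO serves as baseline.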

[15] = target: Estrogen receptor (Homo sapiens) (UniProt P03372); assay: ATG_ERa_TRANS: Attagene TRANS-FACTORIAL HepG2 Assay for human Estrogen Receptor alpha (ERa) (AID 2282970); settings: HepG2 Attagene TRANS ERa GAL4 reporter, mRNA
In short: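 Transfected HepG2 cells carrying GAL4-UAS-driven reporter units were dosed for 24 hours. Total RNA was reverse-transcribed, reporter sequences PCR-amplified, FAM-labelled, HpaI-digested and resolved by capillary electrophoresis. Increases over DMSO control defined activity.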

[16] = target: Glucocorticoid receptor (Homo sapiens) (UniProt P04150); assay: ATG_GR_TRANS: Attagene TRANS-FACTORIAL HepG2 Assay for human Glucocorticoid Receptor (GR) (AID 2282978); settings: HepG2 Attagene TRANS GR reporter, mRNA transcription;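 further: activators score as hits since higher reporter transcript over DMSO is fitted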
In short: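 Multiplexed TRANS reporter system, HepG2; 24 h exposure; RNA → oligo(dT) RT → reporter-specific PCR → 6-FAM primer extension → HpaI cut → CE fluorescence. Gain-of-signal vs DMSO.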

[17] = target: Oxysterols receptor LXR-beta (Homo sapiens) (UniProt P55055); assay: ATG_LXRb_TRANS: Attagene TRANS-FACTORIAL HepG2 Assay for human Liver X Receptor beta (LXRb) (AID 2282981); settings: HepG2 Attagene TRANS GAL4-LXRb reporter, mRNA
In short: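 After 24 h of chemical treatment, transfected HepG2 cells yield total RNA; reporter cDNA is PCR-amplified, FAM-labelled, HpaI-cut and run on capillary electrophoresis. Signal reflects chimeric LXRb-Gal4 activity on GAL4-UAS reporters.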

[18] = target: Bile acid receptor (Homo sapiens) (UniProt Q96RI1); assay: ATG_FXR_TRANS: Attagene TRANS-FACTORIAL HepG2 Assay for Farnesoid X Receptor (FXR) (AID 2282979); settings: HepG2 Attagene TRANS FXR-GAL4 reporter transcription;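 further: hits raise reporter mRNA above DMSO so AC50 marks FXR activation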
In short: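 Chimeric FXR-GAL4 activity in transiently transfected human HepG2 liver cells is scored as induction of reporter mRNA after 24 h of dosing. Detection uses RT-PCR with fluorescent labelling and capillary electrophoresis, with DMSO serving as baseline.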

Measured: AC50

Sequence of Glucocorticoid receptor (Homo sapiens) (P04150 whole entry, looked up): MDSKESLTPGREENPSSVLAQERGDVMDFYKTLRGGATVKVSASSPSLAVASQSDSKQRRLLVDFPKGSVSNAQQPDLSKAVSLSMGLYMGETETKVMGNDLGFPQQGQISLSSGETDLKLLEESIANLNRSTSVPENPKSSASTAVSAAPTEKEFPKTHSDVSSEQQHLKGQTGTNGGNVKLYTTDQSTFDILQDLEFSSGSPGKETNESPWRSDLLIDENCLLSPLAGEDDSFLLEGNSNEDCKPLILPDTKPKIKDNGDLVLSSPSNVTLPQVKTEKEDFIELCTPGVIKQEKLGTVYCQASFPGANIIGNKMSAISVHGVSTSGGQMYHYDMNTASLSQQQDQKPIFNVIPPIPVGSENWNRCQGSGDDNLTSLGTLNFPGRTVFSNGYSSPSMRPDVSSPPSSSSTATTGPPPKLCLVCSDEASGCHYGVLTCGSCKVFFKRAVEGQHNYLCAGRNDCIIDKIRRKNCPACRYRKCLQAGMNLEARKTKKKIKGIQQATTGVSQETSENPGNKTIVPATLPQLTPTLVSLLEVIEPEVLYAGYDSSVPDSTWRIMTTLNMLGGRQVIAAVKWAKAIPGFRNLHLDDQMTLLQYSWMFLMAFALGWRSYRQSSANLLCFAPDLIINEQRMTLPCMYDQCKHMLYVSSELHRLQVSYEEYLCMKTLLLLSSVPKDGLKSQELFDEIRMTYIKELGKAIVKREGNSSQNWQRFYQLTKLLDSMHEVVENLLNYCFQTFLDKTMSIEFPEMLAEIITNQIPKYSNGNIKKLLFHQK
Sequence of X-box-binding protein 1 (Homo sapiens) (P17861 whole entry, looked up): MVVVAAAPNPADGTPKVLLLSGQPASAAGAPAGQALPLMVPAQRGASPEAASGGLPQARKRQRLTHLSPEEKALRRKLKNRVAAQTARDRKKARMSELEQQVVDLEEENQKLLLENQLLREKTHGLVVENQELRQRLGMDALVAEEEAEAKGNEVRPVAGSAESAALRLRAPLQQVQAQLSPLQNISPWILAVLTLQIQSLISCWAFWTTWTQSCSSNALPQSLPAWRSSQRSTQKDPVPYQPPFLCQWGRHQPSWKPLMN
Sequence of Nuclear receptor subfamily 4 group A member 2 (Homo sapiens) (P43354 whole entry, looked up, the tested form may be a part): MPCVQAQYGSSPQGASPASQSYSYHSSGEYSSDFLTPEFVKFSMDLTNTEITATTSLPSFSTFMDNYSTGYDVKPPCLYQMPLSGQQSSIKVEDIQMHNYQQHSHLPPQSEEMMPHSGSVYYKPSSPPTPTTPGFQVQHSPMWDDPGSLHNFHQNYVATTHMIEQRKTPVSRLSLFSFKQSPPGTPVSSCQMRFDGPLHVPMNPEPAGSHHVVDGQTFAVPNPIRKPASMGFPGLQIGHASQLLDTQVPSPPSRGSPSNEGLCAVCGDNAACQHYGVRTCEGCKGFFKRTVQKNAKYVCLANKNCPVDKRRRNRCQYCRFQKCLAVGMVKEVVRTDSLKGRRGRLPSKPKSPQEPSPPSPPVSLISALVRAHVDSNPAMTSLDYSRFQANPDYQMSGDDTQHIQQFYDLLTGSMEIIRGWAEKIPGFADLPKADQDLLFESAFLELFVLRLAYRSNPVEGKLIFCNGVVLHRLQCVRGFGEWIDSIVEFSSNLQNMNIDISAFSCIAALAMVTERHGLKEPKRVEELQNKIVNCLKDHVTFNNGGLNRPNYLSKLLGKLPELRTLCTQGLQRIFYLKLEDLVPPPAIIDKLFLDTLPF
Sequence of Nuclear receptor subfamily 1 group I member 3 (Homo sapiens) (Q14994 whole entry, looked up, the tested form may be a part): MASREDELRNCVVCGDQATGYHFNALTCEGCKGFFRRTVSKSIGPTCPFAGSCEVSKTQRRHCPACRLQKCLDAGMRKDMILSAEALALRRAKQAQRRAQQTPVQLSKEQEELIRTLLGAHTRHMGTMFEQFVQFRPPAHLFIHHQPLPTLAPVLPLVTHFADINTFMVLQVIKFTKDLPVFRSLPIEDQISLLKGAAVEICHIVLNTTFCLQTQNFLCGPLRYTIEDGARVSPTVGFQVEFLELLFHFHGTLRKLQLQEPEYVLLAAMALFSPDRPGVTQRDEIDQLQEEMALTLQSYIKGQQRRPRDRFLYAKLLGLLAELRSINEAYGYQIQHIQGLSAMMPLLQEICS
Sequence of Oxysterols receptor LXR-beta (Homo sapiens) (P55055 whole entry, looked up, the tested form may be a part): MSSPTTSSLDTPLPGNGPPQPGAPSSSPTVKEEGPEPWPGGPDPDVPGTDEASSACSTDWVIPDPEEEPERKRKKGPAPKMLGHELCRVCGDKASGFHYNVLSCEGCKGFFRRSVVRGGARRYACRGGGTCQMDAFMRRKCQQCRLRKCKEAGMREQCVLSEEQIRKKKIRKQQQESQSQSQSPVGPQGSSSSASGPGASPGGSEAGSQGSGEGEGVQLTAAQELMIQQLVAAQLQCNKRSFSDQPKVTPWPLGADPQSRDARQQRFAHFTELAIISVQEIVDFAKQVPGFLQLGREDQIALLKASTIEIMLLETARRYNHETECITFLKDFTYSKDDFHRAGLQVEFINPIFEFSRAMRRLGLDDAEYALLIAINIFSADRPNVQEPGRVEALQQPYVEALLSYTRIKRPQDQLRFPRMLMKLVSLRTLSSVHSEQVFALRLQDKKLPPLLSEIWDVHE
Sequence of Estrogen receptor (Homo sapiens) (P03372 whole entry, looked up, the tested form may be a part): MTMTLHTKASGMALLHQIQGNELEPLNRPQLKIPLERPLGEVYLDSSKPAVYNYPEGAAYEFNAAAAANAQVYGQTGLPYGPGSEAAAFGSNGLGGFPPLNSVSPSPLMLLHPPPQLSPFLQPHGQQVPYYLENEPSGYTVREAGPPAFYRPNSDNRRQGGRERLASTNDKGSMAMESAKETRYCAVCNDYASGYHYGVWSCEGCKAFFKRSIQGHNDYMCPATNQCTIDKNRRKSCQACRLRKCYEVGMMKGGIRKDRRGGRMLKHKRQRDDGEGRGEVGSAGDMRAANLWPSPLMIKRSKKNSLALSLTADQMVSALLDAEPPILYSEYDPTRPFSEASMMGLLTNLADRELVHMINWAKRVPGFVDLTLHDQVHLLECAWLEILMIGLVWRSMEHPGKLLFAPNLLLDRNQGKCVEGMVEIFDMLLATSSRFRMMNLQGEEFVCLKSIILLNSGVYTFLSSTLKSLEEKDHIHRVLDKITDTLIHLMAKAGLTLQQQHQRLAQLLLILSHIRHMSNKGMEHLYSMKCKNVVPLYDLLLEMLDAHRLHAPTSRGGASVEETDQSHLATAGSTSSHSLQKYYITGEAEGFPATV
Sequence of Oxysterols receptor LXR-alpha (Homo sapiens) (Q13133 whole entry, looked up): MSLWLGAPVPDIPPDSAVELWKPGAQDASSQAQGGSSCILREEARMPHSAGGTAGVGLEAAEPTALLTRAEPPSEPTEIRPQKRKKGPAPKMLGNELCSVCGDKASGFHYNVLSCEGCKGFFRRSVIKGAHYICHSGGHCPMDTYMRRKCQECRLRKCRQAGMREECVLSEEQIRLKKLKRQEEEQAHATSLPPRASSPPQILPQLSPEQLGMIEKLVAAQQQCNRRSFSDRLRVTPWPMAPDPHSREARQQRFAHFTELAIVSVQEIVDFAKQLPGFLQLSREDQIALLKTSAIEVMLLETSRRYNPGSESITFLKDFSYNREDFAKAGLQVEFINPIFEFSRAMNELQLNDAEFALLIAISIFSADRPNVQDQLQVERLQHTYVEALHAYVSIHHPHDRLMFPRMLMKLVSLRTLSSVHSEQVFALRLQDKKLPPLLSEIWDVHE
Sequence of Bile acid receptor (Homo sapiens) (Q96RI1 whole entry, looked up, the tested form may be a part): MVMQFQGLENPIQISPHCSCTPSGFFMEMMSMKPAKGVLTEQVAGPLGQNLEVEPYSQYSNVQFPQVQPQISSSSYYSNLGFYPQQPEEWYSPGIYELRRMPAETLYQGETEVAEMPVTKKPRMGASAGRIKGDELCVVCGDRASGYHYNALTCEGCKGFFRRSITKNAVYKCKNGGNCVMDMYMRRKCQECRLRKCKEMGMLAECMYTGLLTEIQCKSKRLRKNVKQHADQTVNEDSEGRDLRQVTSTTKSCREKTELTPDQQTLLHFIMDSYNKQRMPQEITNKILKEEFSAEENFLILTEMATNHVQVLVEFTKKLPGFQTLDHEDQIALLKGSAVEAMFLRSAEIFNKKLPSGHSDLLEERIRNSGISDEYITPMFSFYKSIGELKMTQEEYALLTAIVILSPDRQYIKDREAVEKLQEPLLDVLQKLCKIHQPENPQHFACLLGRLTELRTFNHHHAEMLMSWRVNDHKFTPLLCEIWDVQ
Sequence of Transcriptional activator Myb (Homo sapiens) (P10242 whole entry, looked up): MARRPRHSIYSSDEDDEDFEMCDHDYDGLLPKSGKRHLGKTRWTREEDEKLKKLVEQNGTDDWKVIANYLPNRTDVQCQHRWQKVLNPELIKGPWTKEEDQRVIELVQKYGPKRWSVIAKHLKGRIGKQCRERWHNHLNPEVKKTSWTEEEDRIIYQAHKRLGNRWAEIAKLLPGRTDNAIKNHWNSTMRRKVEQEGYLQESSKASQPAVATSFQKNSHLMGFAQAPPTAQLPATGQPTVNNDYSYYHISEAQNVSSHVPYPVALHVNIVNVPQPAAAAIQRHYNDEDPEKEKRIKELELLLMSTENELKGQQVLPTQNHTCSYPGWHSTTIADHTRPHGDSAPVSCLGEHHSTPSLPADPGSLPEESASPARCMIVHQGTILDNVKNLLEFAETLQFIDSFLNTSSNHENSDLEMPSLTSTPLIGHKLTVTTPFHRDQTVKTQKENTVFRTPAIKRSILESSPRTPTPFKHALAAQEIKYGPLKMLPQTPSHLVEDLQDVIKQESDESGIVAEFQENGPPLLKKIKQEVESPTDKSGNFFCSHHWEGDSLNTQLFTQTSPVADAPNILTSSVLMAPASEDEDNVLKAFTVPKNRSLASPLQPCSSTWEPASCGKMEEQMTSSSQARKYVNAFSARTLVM

Oc1ccc2c(c1)OC[C@@H](N1CCC(O)(c3ccc(F)cc3)CC1)[C@H]2O
inactive: [1] | [2] | [5] | [6] | [7] | [8] | [9] | [10]
active: [3] 64.6 µM | [4] 30.1 µM

COc1ccc2c(c1)c(CC(=O)O)c(C)n2C(=O)c1ccc(Cl)cc1
inactive: [1] | [2] | [3] | [4] | [6] | [11] | [12] | [13] | [10]

CCCCOC(=O)CCCCCCCCC(=O)OCCCC
inactive: [2] | [3] | [4] | [6] | [11] | [14] | [7] | [10]
active: [1] 146 µM

COc1ccc(C)cc1N
inactive: [1] | [2] | [3] | [4] | [5] | [15] | [6] | [11] | [14] | [16] | [12] | [17] | [8] | [9] | [10]

COc1cc(-c2nc(NC(=O)c3cc4cc(C)cc(C)c4n3CC(=O)O)sc2CCC2CCCCC2)c(OC)cc1Cl
inactive: [15] | [11] | [16] | [18] | [12] | [17] | [7] | [8] | [13] | [9]
active: [1] 5.17 µM | [2] 100 µM | [3] 26 µM | [4] 7.46 µM | [6] 21.7 µM | [10] 24.2 µM

C=CCOC(=O)c1ccccc1C(=O)OCC=C
active: [12] 25.1 µM
inactive: [1] | [2] | [3] | [6] | [11] | [14] | [18] | [17] | [8] | [9] | [10]

COc1cc(C=O)ccc1O
inactive: [1] | [2] | [3] | [4] | [5] | [15] | [6] | [11] | [14] | [18] | [10]

O=C(O)CCCCC(=O)O
inactive: [1] | [2] | [3] | [4] | [6] | [11] | [16] | [18] | [17] | [7] | [13] | [9] | [10]

CNC(=O)[C@H]1O[C@@H](n2cnc3c(NCc4cc(Cl)ccc4OCc4cc(C)no4)ncnc32)[C@H](O)[C@@H]1N
inactive: [1] | [2] | [3] | [4] | [6] | [14] | [12] | [8] | [10]

CN1CCCC1=O
inactive: [1] | [2] | [3] | [4] | [15] | [6] | [12] | [17] | [8] | [9] | [10]

— PubChem BioAssay (EPA / NIEHS)
